# PMC7862700, “An all-to-all approach to the identification of sequence-specific readers for epigenetic DNA modifications on cytosine”
# Legend:
# Assay in all cases: DAPPL (digital affinity profiling via proximity ligation, sequencing); 10 mM Tris-HCl pH 7.5, 50 mM NaCl, 1 mM DTT, 4% glycerol, room temperature, 30 min; GST-TFs on glutathione beads, 16-mer random dsDNA library, 0.1% formaldehyde crosslink after washing; high values mean tight binding
# FLI1 = biological target: T1, FLI1 (Homo sapiens, UniProt Q01543 1-452); details: protein: recombinant; tags: N-terminal GST; dsDNA, one strand shown
# T1 sequence: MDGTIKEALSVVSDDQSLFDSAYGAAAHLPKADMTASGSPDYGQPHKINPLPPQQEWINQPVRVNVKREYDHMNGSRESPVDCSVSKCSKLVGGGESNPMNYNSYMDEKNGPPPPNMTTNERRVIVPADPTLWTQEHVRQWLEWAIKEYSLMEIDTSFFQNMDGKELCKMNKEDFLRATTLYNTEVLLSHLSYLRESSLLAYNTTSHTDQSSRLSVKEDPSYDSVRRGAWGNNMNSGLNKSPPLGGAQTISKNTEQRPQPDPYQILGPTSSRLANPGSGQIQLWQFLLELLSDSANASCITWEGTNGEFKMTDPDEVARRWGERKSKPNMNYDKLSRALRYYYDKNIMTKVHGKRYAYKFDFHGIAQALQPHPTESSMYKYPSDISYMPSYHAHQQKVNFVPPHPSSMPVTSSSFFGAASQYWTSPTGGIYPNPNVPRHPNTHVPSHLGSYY
# In short: (§1)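 Human transcription factors carrying a GST fusion were produced in yeast, bound to glutathione beads, tagged with DNA barcodes and pooled together with a tag-only sample. Each pool was held with 200 nmole of a random double-stranded 16-mer DNA library in Tris/NaCl/DTT/glycerol buffer for 30 min at room temperature, then washed, crosslinked in 0.1% formaldehyde, proximity-ligated with BsaI/T4 ligase (1 h, 37 °C), PCR-amplified and sequenced on an Illumina NextSeq500. Binding signal is the read frequency of each hexamer for a given factor divided by its frequency in the tag-only sample.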
# ELK1 = biological target: T2, ELK1 (Homo sapiens, UniProt P19419 1-428); details: protein: recombinant; tags: N-terminal GST; dsDNA, one strand shown
# T2 sequence: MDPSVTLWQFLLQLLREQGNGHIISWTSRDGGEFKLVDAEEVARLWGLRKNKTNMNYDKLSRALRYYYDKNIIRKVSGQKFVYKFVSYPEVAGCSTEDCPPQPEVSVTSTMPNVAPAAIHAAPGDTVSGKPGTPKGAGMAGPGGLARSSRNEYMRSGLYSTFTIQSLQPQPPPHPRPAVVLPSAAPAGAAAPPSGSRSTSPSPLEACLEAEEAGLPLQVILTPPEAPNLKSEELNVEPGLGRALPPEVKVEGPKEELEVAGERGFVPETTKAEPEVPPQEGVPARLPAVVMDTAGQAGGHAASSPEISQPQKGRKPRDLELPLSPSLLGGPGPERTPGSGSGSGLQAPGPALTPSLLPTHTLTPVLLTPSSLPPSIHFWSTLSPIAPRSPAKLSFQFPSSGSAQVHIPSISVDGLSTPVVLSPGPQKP
# In short: as §1
# GABPA = biological target: T3, GABPA (Homo sapiens, UniProt Q06546 1-454); details: protein: recombinant; tags: N-terminal GST; dsDNA, one strand shown
# T3 sequence: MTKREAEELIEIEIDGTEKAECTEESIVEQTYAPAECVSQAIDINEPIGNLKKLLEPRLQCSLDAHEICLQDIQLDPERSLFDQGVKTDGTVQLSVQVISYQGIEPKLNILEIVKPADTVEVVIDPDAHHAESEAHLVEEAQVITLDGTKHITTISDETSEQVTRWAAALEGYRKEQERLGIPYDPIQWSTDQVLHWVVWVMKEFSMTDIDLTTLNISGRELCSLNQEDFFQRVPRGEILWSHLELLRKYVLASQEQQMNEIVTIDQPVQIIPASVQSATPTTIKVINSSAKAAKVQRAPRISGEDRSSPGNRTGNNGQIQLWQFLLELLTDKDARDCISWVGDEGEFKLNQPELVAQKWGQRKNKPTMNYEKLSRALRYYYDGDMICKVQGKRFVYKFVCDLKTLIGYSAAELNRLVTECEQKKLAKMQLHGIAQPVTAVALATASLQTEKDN
# In short: as §1
# ERG = biological target: T4, ERG (Homo sapiens, UniProt P11308 1-479); details: protein: recombinant; tags: N-terminal GST; dsDNA, one strand shown
# T4 sequence: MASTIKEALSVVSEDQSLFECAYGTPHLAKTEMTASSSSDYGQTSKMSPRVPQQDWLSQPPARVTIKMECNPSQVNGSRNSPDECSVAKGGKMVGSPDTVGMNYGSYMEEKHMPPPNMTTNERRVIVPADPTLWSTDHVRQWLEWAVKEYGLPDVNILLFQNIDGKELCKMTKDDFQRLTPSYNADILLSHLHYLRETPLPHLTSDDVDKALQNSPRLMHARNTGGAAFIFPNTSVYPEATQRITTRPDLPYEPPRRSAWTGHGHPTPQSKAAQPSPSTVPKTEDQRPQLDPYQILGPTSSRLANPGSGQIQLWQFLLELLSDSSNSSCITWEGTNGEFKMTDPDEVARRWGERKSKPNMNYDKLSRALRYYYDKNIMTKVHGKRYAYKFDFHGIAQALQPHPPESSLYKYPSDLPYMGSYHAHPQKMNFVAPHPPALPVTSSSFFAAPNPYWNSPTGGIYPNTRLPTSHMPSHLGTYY
# In short: as §1
# ELF1 = ELF1 (Homo sapiens, UniProt P32519 1-619); details: protein: recombinant; tags: N-terminal GST; dsDNA, one strand shown
# In short: as §1
# EHF = biological target: T5, EHF (Homo sapiens, UniProt Q9NZC4 1-300); details: protein: recombinant; tags: N-terminal GST; dsDNA, one strand shown
# T5 sequence: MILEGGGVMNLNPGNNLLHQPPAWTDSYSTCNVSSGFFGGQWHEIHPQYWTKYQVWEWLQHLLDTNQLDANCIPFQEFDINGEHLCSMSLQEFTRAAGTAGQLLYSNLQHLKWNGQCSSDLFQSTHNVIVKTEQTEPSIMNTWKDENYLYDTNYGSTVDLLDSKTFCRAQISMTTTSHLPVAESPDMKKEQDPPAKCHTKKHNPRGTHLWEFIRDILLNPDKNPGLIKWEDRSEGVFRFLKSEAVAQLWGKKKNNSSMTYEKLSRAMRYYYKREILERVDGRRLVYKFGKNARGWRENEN
# In short: as §1
# SPI1 = SPI1 (Homo sapiens, UniProt P17947 1-270); details: protein: recombinant; tags: N-terminal GST; dsDNA, one strand shown
# In short: as §1
# SPIB = SPIB (Homo sapiens, UniProt Q01892 1-262); details: protein: recombinant; tags: N-terminal GST; dsDNA, one strand shown
# In short: as §1
# ELK3 = biological target: T6, ELK3 (Homo sapiens, UniProt P41970 1-407); details: protein: recombinant; tags: N-terminal GST; dsDNA, one strand shown
# T6 sequence: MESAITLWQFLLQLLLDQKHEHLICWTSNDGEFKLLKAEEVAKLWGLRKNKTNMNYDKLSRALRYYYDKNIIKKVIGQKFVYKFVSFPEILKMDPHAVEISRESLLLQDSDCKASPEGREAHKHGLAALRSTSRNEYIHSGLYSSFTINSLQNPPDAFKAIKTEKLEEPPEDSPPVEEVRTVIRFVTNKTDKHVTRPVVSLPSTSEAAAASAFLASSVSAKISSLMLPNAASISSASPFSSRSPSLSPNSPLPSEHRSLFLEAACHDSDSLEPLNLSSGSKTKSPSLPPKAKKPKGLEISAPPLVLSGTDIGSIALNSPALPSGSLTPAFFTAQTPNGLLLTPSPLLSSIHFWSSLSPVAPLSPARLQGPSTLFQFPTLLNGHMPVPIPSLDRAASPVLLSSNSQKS
# In short: as §1
# FEV = biological target: T7, FEV (Homo sapiens, UniProt Q99581 1-238); details: protein: recombinant; tags: N-terminal GST; dsDNA, one strand shown
# T7 sequence: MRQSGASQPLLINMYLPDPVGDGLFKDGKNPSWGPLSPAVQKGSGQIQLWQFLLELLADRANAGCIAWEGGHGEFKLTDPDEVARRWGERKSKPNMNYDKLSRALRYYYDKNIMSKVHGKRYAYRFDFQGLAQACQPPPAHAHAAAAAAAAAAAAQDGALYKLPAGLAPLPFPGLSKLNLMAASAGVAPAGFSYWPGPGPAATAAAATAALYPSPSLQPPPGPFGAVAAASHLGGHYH
# In short: as §1
# ETV5 = ETV5 (Homo sapiens, UniProt P41161 1-510); details: protein: recombinant; tags: N-terminal GST; dsDNA, one strand shown
# In short: as §1
# HSF1 = HSF1 (Homo sapiens, UniProt Q00613 1-529); details: protein: recombinant; tags: N-terminal GST; chain copies: 3; dsDNA, one strand shown
# In short: as §1
# SPIC = biological target: T8, SPIC (Homo sapiens, UniProt Q8N5J4 1-248); details: protein: recombinant; tags: N-terminal GST; dsDNA, one strand shown
# T8 sequence: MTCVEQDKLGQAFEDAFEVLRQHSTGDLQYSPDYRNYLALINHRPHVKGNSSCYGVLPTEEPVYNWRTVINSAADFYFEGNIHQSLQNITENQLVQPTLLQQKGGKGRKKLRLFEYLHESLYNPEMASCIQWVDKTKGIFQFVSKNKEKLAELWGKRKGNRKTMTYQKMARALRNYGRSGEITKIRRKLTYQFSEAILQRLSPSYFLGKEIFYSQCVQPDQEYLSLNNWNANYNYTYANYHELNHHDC
# In short: as §1
# ELF4 = ELF4 (Homo sapiens, UniProt Q99607 1-663); details: protein: recombinant; tags: N-terminal GST; dsDNA, one strand shown
# In short: as §1
# ELK4 = biological target: T9, ELK4 (Homo sapiens, UniProt P28324-2 1-405); details: protein: recombinant; tags: N-terminal GST; dsDNA, one strand shown
# T9 sequence: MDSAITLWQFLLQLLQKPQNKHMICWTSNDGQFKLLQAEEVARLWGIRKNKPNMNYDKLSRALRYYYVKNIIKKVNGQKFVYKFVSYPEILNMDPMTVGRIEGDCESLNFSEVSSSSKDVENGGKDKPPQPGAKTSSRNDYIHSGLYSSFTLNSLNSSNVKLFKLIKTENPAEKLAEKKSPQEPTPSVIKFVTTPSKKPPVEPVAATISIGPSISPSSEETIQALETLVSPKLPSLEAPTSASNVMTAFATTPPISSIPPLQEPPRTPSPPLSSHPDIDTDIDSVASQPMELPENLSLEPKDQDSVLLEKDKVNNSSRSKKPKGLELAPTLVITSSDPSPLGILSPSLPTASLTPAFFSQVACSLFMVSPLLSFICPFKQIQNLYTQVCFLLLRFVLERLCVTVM
# In short: as §1
# ETV2 = biological target: T10, ETV2 (Homo sapiens, UniProt O00321 1-342); details: protein: recombinant; tags: N-terminal GST; dsDNA, one strand shown
# T10 sequence: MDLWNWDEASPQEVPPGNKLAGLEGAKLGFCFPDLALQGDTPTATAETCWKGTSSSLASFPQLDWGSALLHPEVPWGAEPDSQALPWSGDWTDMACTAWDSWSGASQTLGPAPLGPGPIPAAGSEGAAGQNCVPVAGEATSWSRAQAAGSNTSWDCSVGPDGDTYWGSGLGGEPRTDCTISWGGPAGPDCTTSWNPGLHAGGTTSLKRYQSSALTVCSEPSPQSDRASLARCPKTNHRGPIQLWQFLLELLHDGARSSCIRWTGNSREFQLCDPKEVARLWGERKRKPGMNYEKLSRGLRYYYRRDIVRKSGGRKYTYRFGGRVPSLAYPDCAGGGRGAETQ
# In short: as §1
# ELF3 = biological target: T11, ELF3 (Homo sapiens, UniProt P78545 1-371); details: protein: recombinant; tags: N-terminal GST; dsDNA, one strand shown
# T11 sequence: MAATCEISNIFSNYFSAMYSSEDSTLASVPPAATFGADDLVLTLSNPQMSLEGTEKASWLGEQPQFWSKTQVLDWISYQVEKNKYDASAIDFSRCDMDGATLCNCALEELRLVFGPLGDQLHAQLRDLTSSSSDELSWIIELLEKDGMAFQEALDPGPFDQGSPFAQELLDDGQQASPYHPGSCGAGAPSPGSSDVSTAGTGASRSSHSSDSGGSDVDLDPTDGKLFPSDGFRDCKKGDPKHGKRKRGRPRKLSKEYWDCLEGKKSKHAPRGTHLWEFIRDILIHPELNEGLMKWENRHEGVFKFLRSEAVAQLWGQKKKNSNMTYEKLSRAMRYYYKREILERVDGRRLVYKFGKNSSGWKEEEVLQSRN
# In short: as §1
# CRX = CRX (Homo sapiens, UniProt O43186 1-299); details: protein: recombinant; tags: N-terminal GST; dsDNA, one strand shown
# In short: as §1
# ETV1 = ETV1 (Homo sapiens, UniProt P50549 1-477); details: protein: recombinant; tags: N-terminal GST; dsDNA, one strand shown
# In short: as §1
# Sequence of ETV1 (P50549 whole entry): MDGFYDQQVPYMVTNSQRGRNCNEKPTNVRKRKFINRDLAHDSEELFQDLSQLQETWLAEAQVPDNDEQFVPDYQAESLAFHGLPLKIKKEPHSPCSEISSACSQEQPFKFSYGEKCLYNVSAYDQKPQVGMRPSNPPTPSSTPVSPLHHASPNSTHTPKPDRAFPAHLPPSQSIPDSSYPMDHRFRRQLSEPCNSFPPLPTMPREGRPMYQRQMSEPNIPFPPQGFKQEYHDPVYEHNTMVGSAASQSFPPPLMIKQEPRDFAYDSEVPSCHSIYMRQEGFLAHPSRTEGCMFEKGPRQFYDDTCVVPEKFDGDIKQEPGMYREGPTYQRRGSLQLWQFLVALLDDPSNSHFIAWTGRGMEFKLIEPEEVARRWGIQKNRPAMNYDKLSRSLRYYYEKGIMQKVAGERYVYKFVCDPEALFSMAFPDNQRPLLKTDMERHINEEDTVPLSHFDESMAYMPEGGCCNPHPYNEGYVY
# Sequence of HSF1 (Q00613 whole entry): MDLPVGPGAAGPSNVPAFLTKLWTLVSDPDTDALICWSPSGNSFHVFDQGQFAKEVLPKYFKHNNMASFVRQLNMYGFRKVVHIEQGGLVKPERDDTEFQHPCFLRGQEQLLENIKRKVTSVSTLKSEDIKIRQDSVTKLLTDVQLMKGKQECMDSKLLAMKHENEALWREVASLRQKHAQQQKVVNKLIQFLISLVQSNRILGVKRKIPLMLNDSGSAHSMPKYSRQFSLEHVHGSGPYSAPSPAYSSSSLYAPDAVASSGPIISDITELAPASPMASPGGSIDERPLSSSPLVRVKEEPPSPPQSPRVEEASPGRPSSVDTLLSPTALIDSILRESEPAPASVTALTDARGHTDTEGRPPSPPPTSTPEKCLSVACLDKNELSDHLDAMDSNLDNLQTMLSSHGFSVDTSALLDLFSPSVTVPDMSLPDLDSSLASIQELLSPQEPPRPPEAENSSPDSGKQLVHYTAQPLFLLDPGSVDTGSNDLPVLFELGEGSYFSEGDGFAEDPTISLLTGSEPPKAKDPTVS
# Sequence of SPIB (Q01892 whole entry): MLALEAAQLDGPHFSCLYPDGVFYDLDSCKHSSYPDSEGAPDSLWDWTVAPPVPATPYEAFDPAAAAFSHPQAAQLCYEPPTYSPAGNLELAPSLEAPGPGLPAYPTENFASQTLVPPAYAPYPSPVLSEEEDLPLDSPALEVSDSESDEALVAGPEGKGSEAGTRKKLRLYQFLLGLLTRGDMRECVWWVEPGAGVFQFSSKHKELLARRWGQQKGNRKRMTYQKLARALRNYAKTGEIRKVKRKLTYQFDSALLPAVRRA
# Sequence of ELF4 (Q99607 whole entry): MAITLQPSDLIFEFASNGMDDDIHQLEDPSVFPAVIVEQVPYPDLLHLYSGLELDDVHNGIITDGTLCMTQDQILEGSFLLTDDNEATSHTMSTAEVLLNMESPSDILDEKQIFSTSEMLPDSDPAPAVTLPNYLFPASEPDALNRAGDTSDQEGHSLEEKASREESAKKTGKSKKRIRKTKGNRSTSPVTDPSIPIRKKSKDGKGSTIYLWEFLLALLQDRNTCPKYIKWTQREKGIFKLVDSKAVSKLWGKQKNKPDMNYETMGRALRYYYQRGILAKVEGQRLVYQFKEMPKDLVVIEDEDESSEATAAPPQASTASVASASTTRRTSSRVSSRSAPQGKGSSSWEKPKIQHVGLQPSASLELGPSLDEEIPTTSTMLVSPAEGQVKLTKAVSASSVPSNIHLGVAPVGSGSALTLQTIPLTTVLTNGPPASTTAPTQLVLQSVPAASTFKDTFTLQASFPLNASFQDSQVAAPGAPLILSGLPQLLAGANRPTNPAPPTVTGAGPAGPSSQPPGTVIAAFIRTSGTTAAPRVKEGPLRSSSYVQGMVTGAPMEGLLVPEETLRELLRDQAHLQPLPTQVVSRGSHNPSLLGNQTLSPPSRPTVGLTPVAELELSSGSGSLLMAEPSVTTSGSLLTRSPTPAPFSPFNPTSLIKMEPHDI
# Sequence of ELF1 (P32519 whole entry): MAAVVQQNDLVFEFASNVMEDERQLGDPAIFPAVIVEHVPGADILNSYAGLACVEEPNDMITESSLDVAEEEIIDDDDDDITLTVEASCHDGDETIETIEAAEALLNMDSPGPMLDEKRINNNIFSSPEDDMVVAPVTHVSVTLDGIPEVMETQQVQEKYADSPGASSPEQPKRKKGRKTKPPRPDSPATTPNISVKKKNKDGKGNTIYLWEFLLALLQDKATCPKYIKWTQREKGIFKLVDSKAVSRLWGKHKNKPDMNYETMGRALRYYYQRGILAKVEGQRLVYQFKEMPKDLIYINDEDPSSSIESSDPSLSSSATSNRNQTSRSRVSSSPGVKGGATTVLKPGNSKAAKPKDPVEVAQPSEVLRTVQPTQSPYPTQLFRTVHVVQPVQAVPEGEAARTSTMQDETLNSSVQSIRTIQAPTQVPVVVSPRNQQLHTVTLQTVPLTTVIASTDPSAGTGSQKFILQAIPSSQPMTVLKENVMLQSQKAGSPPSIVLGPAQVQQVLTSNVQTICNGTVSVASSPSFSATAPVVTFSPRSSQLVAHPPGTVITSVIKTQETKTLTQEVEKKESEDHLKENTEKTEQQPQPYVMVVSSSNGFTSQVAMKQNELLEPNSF
# Sequence of ETV5 (P41161 whole entry): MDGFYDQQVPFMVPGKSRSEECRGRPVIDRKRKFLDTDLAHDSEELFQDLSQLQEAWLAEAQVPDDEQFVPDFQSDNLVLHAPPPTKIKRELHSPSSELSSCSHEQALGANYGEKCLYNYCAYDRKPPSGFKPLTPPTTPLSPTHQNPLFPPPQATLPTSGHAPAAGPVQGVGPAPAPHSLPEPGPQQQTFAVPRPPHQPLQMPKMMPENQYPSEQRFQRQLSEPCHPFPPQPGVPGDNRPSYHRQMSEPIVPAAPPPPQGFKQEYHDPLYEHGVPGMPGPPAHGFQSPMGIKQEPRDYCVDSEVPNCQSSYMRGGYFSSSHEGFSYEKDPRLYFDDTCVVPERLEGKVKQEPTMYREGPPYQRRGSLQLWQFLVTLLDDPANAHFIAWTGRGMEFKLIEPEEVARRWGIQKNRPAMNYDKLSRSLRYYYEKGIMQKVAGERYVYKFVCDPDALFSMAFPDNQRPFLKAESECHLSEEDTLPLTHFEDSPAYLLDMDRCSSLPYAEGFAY
# Sequence of CRX (O43186 whole entry): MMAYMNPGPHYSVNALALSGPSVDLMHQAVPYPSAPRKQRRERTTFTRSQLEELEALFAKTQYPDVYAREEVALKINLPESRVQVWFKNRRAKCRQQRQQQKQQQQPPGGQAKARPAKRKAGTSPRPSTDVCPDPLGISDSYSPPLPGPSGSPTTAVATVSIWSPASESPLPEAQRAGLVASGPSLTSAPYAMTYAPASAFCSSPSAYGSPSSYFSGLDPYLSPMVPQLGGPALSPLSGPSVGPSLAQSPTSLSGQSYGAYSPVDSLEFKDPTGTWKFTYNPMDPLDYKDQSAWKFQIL
sequence,measurement,setting,value
CGACTT,binding signal,FLI1,"1.84 fold enrichment (6-mer frequency, TF over GST control)"
same,binding signal,ELK1,"1.85 fold enrichment (6-mer frequency, TF over GST control)"
same,binding signal,GABPA,"1.58 fold enrichment (6-mer frequency, TF over GST control)"
same,binding signal,ERG,"1.84 fold enrichment (6-mer frequency, TF over GST control)"
same,binding signal,ELF1,"1.69 fold enrichment (6-mer frequency, TF over GST control)"
same,binding signal,EHF,"1.8 fold enrichment (6-mer frequency, TF over GST control)"
same,binding signal,SPI1,"1.9 fold enrichment (6-mer frequency, TF over GST control)"
same,binding signal,SPIB,"1.79 fold enrichment (6-mer frequency, TF over GST control)"
same,binding signal,ELK3,"1.94 fold enrichment (6-mer frequency, TF over GST control)"
same,binding signal,FEV,"2 fold enrichment (6-mer frequency, TF over GST control)"
same,binding signal,ETV5,"1.65 fold enrichment (6-mer frequency, TF over GST control)"
same,binding signal,HSF1,"1.57 fold enrichment (6-mer frequency, TF over GST control)"
same,binding signal,SPIC,"1.65 fold enrichment (6-mer frequency, TF over GST control)"
same,binding signal,ELF4,"1.69 fold enrichment (6-mer frequency, TF over GST control)"
same,binding signal,ELK4,"1.97 fold enrichment (6-mer frequency, TF over GST control)"
same,binding signal,ETV2,"1.72 fold enrichment (6-mer frequency, TF over GST control)"
same,binding signal,ELF3,"1.7 fold enrichment (6-mer frequency, TF over GST control)"
same,binding signal,CRX,"1.74 fold enrichment (6-mer frequency, TF over GST control)"
same,binding signal,ETV1,"1.72 fold enrichment (6-mer frequency, TF over GST control)"
